Records with an inconclusive call do not appear. The source made the active and inactive calls. Rule for the calls: active = hit-call score of the fitted dose curve at least 0.9, where 1 is the maximum; inconclusive = response in the unintended direction; inactive = score below 0.9.
target: Retinoic acid receptor RXR-alpha (Homo sapiens) (UniProt P19793); experiment: ATG_RXRa_TRANS: Attagene TRANS-FACTORIAL HepG2 Assay for human Retinoid X Receptor alpha (RXRa) (AID 2283012)
Protocol: ATG_TRANS is a cell-based, multiplexed-readout assay that uses HepG2, a human liver cell line, with measurements taken at 24 hours after chemical dosing in a 24-well plate.ATG_RXRa_TRANS is one of 30 assay component(s) measured or calculated from the ATG_TRANS assay. It is designed to make measurements of mRNA induction, a form of inducible reporter, as detected with fluorescence intensity signals by Reverse transcription polymerase chain reaction (RT-PCR) and Capillary electrophoresis technology.Data from the assay component ATG_RXRa_TRANS was analyzed into 1 assay endpoint. This assay endpoint, ATG_RXRa_TRANS, was analyzed in the positive analysis fitting direction relative to DMSO as the negative control and baseline of activity. Using a type of inducible reporter, measures of mRNA for gain-of-signal activity can be used to understand the reporter gene at the transcription factor-level as they relate to the gene RXRA. Furthermore, this assay endpoint can be referred to as a primary readout, because this assay has produced multiple assay endpoints where this one serves a reporter gene function. To generalize the intended target to other relatable targets, this assay endpoint is annotated to the nuclear receptor intended target family, where the subfamily is non-steroidal.
Human liver HepG2 cells are transiently transfected with multiple reporter transcription units (MRTUs) in 6-well plates using FuGene 6 reagent (Roche; 3 ml FuGene/1 mg DNA). The MRTU constructs are regulated by a cis-regulating element (promoter). […] A major difference between the CIS and TRANS system is that in CIS activities of endogenous TFs are measured, whereas the TRANS assay evaluates changes in activities of exogenous, chimeric NR-Gal4 proteins. […] At the end of 24 hour incubation, total RNA was isolated using TriZol reagent (Invitrogen). The isolated RNA is then reverse-transcribed using oligo(dT) primer and Mo-MLV reverse transcriptase (Invitrogen) with DNAse I (Ambion) treatment for 30 min. The one-tenth of the produced cDNA was amplified by PCR using Taq DNA polymerase (Invitrogen) and two reporter sequence-specific primers. The PCR products were fluorescently labeled by primer extension with 6-arboxyfluorescein (6-FAM) 5'-labeled reporter sequence-specific primer (2 min at 95 C, 20 s at 68 C and 10 min at 72 C) and these products were digested with 5U of HpaI (New England Biolabs) for 2h at 37 C. The fragments were purified using Qiaquick PCR columns (Qiagen), analyzed on an ABI 3130xL genetic analyzer (Applied Biosystems) with peak positions identified by using a set of X-rhodamine (ROX)-labeled MapMarker1000 molecular weight standards (BioVentures). The raw capillary electrophoresis data was processed using Attagraph software (Attagene).

Chain of Retinoic acid receptor RXR-alpha (Homo sapiens) (P19793 whole entry, looked up): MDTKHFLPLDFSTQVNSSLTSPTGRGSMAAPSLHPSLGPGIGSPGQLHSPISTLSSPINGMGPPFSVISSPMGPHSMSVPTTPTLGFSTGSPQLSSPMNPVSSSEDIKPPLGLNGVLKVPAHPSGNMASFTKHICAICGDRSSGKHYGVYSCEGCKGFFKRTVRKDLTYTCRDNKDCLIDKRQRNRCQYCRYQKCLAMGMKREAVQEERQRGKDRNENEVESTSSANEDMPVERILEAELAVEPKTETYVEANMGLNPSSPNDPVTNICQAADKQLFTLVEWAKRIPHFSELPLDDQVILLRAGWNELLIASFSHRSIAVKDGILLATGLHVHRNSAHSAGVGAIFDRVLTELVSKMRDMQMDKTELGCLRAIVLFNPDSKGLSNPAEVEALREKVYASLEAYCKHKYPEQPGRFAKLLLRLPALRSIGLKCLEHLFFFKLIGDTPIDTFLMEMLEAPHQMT

Compound | outcome
O=P(O)(O)CCCl | inactive
COc1cc(Cl)c(OC)cc1Cl | inactive
CCCC(=NOCC)C1=C(O)CC(CC(C)SCC)CC1=O (stereo not given) | inactive
COc1cc(OC)nc(NC(=O)NS(=O)(=O)c2ncccc2OCC(F)(F)F)n1 | inactive
C=C(C)CN(CC)c1c([N+](=O)[O-])cc(C(F)(F)F)cc1[N+](=O)[O-] | inactive
CC(C)=CC1C(C(=O)OCc2coc(Cc3ccccc3)c2)C1(C)C (stereo not given) | inactive
COC(=O)NC(=S)Nc1ccccc1NC(=S)NC(=O)OC | inactive
CS(=O)(=O)c1ccc(C(=O)C2C(=O)CCCC2=O)c([N+](=O)[O-])c1 | inactive
CC1(C)C(C=C(Cl)Cl)C1C(=O)OC(C#N)c1cccc(Oc2ccccc2)c1 (stereo not given) | inactive
CCC(C)n1c(=O)[nH]c(C)c(Br)c1=O (stereo not given) | inactive
CS(=O)(=O)c1cc(C(F)(F)F)ccc1C(=O)c1cnoc1C1CC1 | inactive
CC(C)NC(=O)N1CC(=O)N(c2cc(Cl)cc(Cl)c2)C1=O | inactive
CC(C)C1(C)N=C(c2ncccc2C(=O)O)NC1=O (stereo not given) | inactive
Cc1c(COC(=O)[C@@H]2[C@H](/C=C(\Cl)C(F)(F)F)C2(C)C)cccc1-c1ccccc1 | inactive
OC(c1ccc(Cl)cc1)(c1ccc(Cl)cc1)C(Cl)(Cl)Cl | inactive
COC(=O)c1c(C(F)F)nc(C(F)(F)F)c(C2=NCCS2)c1CC(C)C | inactive
N#CN=C1SCCN1Cc1ccc(Cl)nc1 | inactive
O=C(Nc1ccccc1-c1ccc(Cl)cc1)c1cccnc1Cl | inactive
CCOc1nc(F)cc2nc(S(=O)(=O)Nc3c(Cl)cccc3Cl)nn12 | inactive
CNC(=O)Oc1cccc2ccccc12 | inactive

Compound | outcome
COCC(=O)N(c1c(C)cccc1C)C(C)C(=O)OC (stereo not given) | inactive
Nc1cnn(-c2ccccc2)c(=O)c1Cl | inactive
N#Cc1c[nH]cc1-c1cccc2c1OC(F)(F)O2 | inactive
CCSC(=O)N1CCCCCC1 | inactive
CC(C)Oc1cccc(NC(=O)c2ccccc2C(F)(F)F)c1 | inactive
CC(C)(C)C(=O)C(Oc1ccc(Cl)cc1)n1cncn1 (stereo not given) | inactive
CC1(C)CCC(=Cc2ccc(Cl)cc2)C1(O)Cn1cncn1 (stereo not given) | inactive
CCOc1nc(C(Cl)(Cl)Cl)ns1 | inactive
Clc1nc(Cl)nc(Nc2ccccc2Cl)n1 | inactive
O=C1C2CC=CCC2C(=O)N1SC(Cl)(Cl)Cl (stereo not given) | inactive
C=CCOC(=O)C(C)(C)OC(=O)c1cc(-n2c(=O)cc(C(F)(F)F)n(C)c2=O)ccc1Cl | inactive
COc1ccc(-c2ccccc2)cc1NNC(=O)OC(C)C | inactive
CC(C)Nc1nc(Cl)nc(NC(C)C)n1 | inactive
CC(C)N1C(=O)c2ccccc2NS1(=O)=O | inactive
CC1(C)CON(Cc2ccccc2Cl)C1=O | inactive
Cc1cc(C)nc(Nc2ccccc2)n1 | inactive
O=c1n(Cl)c(=O)n(Cl)c(=O)n1Cl | inactive
CSC(=O)c1c(C(F)F)nc(C(F)(F)F)c(C(=O)SC)c1CC(C)C | inactive
COCc1cnc(C2=NC(C)(C(C)C)C(=O)N2)c(C(=O)O)c1 (stereo not given) | inactive
CCN(CC)C(=O)C(C)Oc1cccc2ccccc12 (stereo not given) | inactive
